Results reported in the supplement of paper PMC6853941.
Counter-ions that a name gives are not always drawn. Values without a mark were called inactive.

System: MCF10A
Test: perturbation Mahalanobis distance of morphological profile vs DMSO controls (Mahalanobis distance (SD units)); higher = stronger morphological change, active = 7 or more
Details: 72 h
Procedure: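 MCF10A cells were seeded onto drugs dispensed acoustically into 384-well plates, using one dose per drug chosen from its human peak plasma concentration, and incubated for 72 h at 37 °C. Cells were stained for DNA, tubulin and mitochondria and imaged; 78 CellProfiler features were extracted, plate-normalised and compared with DMSO wells.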

[1] = screen batch: Batch1_Mahalanobis_Distance
[2] = screen batch: Batch2_Mahalanobis_Distance

| Structure (SMILES) | perturbation Mahalanobis distance [1] | perturbation Mahalanobis distance [2] |
| --- | --- | --- |
| COCCCOc1cc(C[C@@H](C[C@H](N)[C@@H](O)C[C@H](C(=O)NCC(C)(C)C(N)=O)C(C)C)C(C)C)ccc1OC [Aliskiren] (2.5 µM) | 2.96 | 2.64 |
| Cc1c(OCC(F)(F)F)ccnc1CS(=O)c1nc2ccccc2[nH]1 (stereo not given) [Lansoprazole] (23 µM) | 4.87 | 8.49 (active) |
| O=C1Nc2ccc(Cl)cc2[C@@](C#CC2CC2)(C(F)(F)F)O1 [Efavirenz] (28.8 µM) | 3.91 | 4.25 |
| COc1ccccc1Oc1c(NS(=O)(=O)c2ccc(C(C)(C)C)cc2)nc(-c2ncccn2)nc1OCCO [Bosentan] (33.6 µM) | 3.04 | 5.42 |
| Nc1cc(N2CCCCC2)nc(N)[n+]1OS(=O)(=O)[O-] [Minoxidil Sulfate] (4.3 µM) | 3.4 | 3.55 |
| NC(N)=NC(=O)c1nc(Cl)c(N)nc1N [Amiloride] (1.1 µM) | 5.52 | 3.78 |
| O=C1CN(/N=C/c2ccc(-c3ccc([N+](=O)[O-])cc3)o2)C(=O)N1 [Dantrolene] (23.9 µM) | 2.62 | 3.85 |
| O=NN(CCCl)C(=O)NCCCl [Carmustine] (0.2 µM) | 2.08 | 2.55 |
| C1CNCCN1 [Piperazine Hexahydrate] (5.8 µM) | 2.12 | 2.76 |
| COc1cc(N)c(Cl)cc1C(=O)NC1CCN(CCCOc2ccc(F)cc2)CC1OC (stereo not given) [Cisapride] (0.85 µM) | 3.31 | 2.99 |
